From the supplement of paper PMC11417369
± gives the standard deviation of the averaged measurements. In all, about 25,000 sequences were measured (“ln(normalized median fluorescence intensity)”: median about 8.6, highest 2% from about 10 on). For the sample, the highest values were picked, then their nearest neighbours and some sequences at random.

Each sequence was assayed on PfAP2-EXP AP2 domain (GST-tagged) (assay: gcPBM binding intensity (ln(normalized median fluorescence intensity)); higher = stronger DNA binding).
In short: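 Binding intensity is the highest Masliner-normalised natural-log median intensity over replicate spots in either probe orientation. To obtain it, GST-tagged P. falciparum DNA-binding domains made in E. coli were incubated for 1 h on an Agilent 4 × 180k array of primer-extended double-stranded 36-bp intergenic genomic probes plus negative controls. Detection used Alexa488 anti-GST antibody with scanning at 488 nm.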

| Sequence | gcPBM binding intensity (ln) |
| --- | --- |
| AAATCAAACTTTGGTGTGCACAAATATATACATATA [GTGCAC_site9986] | 9.1 ± 0.29 |
| TGTTTATGTATCAATTGTACAAAAAAAAAAAAAAAA [XGTACX_site1590] | 8.26 ± 0.46 |
| CAAGGAACCAGACACACACACATAAATGTATTTATA [CACACA_site6491] | 8.39 ± 0.48 |
| TATATAGTAATTTATTCACACAATTGGCACACCTCA [CACACA_site4679] | 8.71 ± 0.35 |
| AAATTTTAATTAGGAACACACATATATATATATATA [CACACA_site5673] | 10.2 ± 0.24 |
| TATATTTTTTAAACCACACACAATATAGAGTATAAT [CACACA_site4510] | 8.66 ± 0.47 |
| TTTGAATAAAAACAAAAAATTAAATTAAATTAAATA [CACACA_negctrl_site312] | 8.15 ± 0.5 |
| TATTAAAATTAAAAAAAAAAAAAAAAGCAATAAAAA [XGTACX_negctrl_site426] | 8.33 ± 0.71 |
| ATATATATATATATGTGTACATATATTAAGATATAT [XGTACX_site1065] | 10 ± 0.3 |
| TTCTCATCCTTACATACACACACATATATATATATA [CACACA_site7914] | 10.3 ± 0.11 |
| TTGCCTTAAAAAGGAACACACATGCTTTTTTTAGTT [CACACA_site938] | 8.37 ± 0.45 |
| TCTTATCATTTTAAATCACACACATATATATATATA [CACACA_site8925] | 10.2 ± 0.16 |
| TACATAAATTTTAATACATGCAAATAAAATATATAA [TGCATGCA_site131] | 8.88 ± 0.4 |
| ATTTATCTATAATATACACACATATAACAGACATAT [CACACA_site6469] | 8.52 ± 0.33 |
| ATATATTATTTCTAGTGTACATACCCATATATAATA [XGTACX_site8902] | 8.97 ± 0.33 |
| TTAATAAAAGCCCATGCACACCTTAGAAAGTTTTAT [CACACA_site8003] | 8.43 ± 0.45 |
| AAATAATTTACTTAATGTACATATATATATATATAT [XGTACX_site8594] | 10.59 ± 0.092 |
| TATTTTTCCATTGGGGGTACATGTGTTATATTTATT [XGTACX_site5914] | 10.4 ± 0.76 |
| TAAATTAATAAACAAGTGCATATATATATATATATA | 10.2 ± 0.38 |
| TATAGCATAAATATGTGTACATATTTATATGATATT [XGTACX_site6333] | 8.37 ± 0.28 |
| AAATGTATATATGTATGTACATATATATATATATAT [XGTACX_site5778] | 10 ± 0.35 |
| TATATATAAAACATATGTACATATATATATATATAT [XGTACX_site419] | 10.2 ± 0.24 |
| TACATATATGATAAAAGTACATATAAATATACATAA [XGTACX_site3804] | 8.45 ± 0.33 |

| Sequence | gcPBM binding intensity (ln) |
| --- | --- |
| TTTTATGATTGACACACACACAAAAAAAAAAAAAAA [CACACA_site7860] | 8.2 ± 0.43 |
| GTAATTTTGAGATGATGTACATATTTTTTCCTTGTC [XGTACX_site4103] | 8.78 ± 0.47 |
| AAAAAAAAAATTGAAAGTACACAAATGGGGTATTAT [XGTACX_site3960] | 8.75 ± 0.35 |
| CCCACTAAAAAACACACACACACACCCATATATATA [CACACA_site6140] | 8.98 ± 0.31 |
| TTTTTATGAAAATAAACACACGATTTATTATATATA [CACACA_site1311] | 8.27 ± 0.34 |
| GGGGAAAAAAAAAAAGGAAAAAGAAAAAAAAAAAAA [GTGCAC_negctrl_site489] | 8.38 ± 0.39 |
| TATATTTGGTTTCATTCATTTTTATAGAAATCTCAA [CACACA_negctrl_site1412] | 8.48 ± 0.47 |
| AATATATATATATATACACACACACCGATATATATA [CACACA_site8158] | 8.79 ± 0.33 |
| ATATATTATATAATATGTACATAATAAAATTTAAAT [XGTACX_site1900] | 8.72 ± 0.27 |
| TATATATATAAAATATGTACATAAAATTATTTATTT [XGTACX_site7666] | 8.61 ± 0.26 |
| TTATATTAAACAAACACACACATATATATATATATA [CACACA_site2382] | 10.1 ± 0.47 |
| TATGTAACCTGTTTTACACACCCCCACCCCCCTCTT [CACACA_site319] | 10.3 ± 0.17 |
| TATATATATATATATAGTACATATTTATATATGAAA [XGTACX_site8488] | 10.1 ± 0.36 |
| ATAATGTAGAACTAGAGTACATAAAAAAATAAACAT [XGTACX_site5205] | 9.06 ± 0.47 |
| TATTCGTGCAATAATAGTACACTTATAAATTATTCA [XGTACX_site8993] | 8.595 ± 0.064 |
| TATAAGCAAAAACACACACACATATATATATATATA [CACACA_site3804] | 10.3 ± 0.28 |
| TGCAAATTTAACAAAAAAAAAAAAAAAAAAAAAAAA [GTGCAC_negctrl_site64] | 7.88 ± 0.45 |
| AAAAAAAAATTATTCACACATATATATATATATATA [CACACA_site5579] | 10.2 ± 0.33 |
| ATAAAAACATAAAAATGTACATATATATATATATAT [XGTACX_site7165] | 10.1 ± 0.25 |
| ATTTATATATATATAGGTACACATATTTATATATAA [XGTACX_site8487] | 8.23 ± 0.2 |
| ATTATTAATAATTGTGTGCACAAATATTTATATGCT | 8.86 ± 0.092 |
| TTTTAAATATGCCATACACACTACTATATAATAAAT [CACACA_site5119] | 8.58 ± 0.34 |
| AAAAAAAATATACATACATGCATACATAAGTTTCTA [TGCATGCA_site998] | 8.49 ± 0.24 |

| Sequence | gcPBM binding intensity (ln) |
| --- | --- |
| TATATATATATATATTTTTTTTTTTTATGCACATGG [CACACA_negctrl_site1573] | 10.1 ± 0.36 |
| CATACACATATATATTGTACACATATATGTATGTAT [XGTACX_site4030] | 8.45 ± 0.28 |
| AACACAAGAACAGAACGTACACACACATATATATAT [XGTACX_site7347] | 9.76 ± 0.16 |
| ATATACATATATATATGTACTTATTTATTTATTTAT [XGTACX_site2532] | 8.56 ± 0.26 |
| ATGGAATAATCACGTACACACAAGAAAAAAAAAAAT [CACACA_site527] | 8.8 ± 0.56 |
| AAATTAAATGTAAGCACACATAAATTATACTCATAT [CACACA_site5782] | 8.36 ± 0.33 |
| ATTATTCGTTTTAAATGTACTCATATAAACGATAAA [XGTACX_site7866] | 8.52 ± 0.3 |
| TTACATACAATTGGTGTGCACATATATATATATATA | 10.3 ± 0.33 |
| CACAAATATATACATACACACATATATACACATATA [CACACA_site8024] | 8.47 ± 0.34 |
| ATATATATATATATATGTACATATATATATGTATAT [XGTACX_site3959] | 10.2 ± 0.33 |
| ACATCTCTTATATATTCACACACATATATATAATTA [CACACA_site8424] | 8.82 ± 0.35 |
| TATATATATATATATACACACACACTAATAAAAAAA [CACACA_site8426] | 10.2 ± 0.21 |
| TTAAAAAAATAATTAACACACACATGTATATCTATA [CACACA_site9026] | 8.21 ± 0.42 |
| TATGTATTTTTTAAGTGTACCTATATATATATATAT [XGTACX_site7934] | 10.2 ± 0.3 |
| CACAAAAATAGACACACACACATATAAATAAATATA [CACACA_site6598] | 8.62 ± 0.47 |
| GAAACGTTTTTGAGTAGTACACACACAATAAGGATG [XGTACX_site6809] | 9.02 ± 0.45 |
| TTTTATTTTTTATTTGCACACAATATGTAAAAAAAT [CACACA_site2927] | 8.71 ± 0.16 |
| ACCTAATTTTTATATTGTACATAATATAATATATAT [XGTACX_site1715] | 8.66 ± 0.3 |
| TATTTTAAAAAAAAAAGTACACATAATATATATAAC [XGTACX_site5416] | 8.64 ± 0.26 |
| ATAAAAAAAGGACACACACACATATATTTATTTATA [CACACA_site7438] | 8.66 ± 0.52 |
| ATTTTGTTATGAAACACACACATATAAATATAAATA [CACACA_site7679] | 8.51 ± 0.3 |
| CATTAAAAAGAAAGTTCACACACATATATATGACGG [CACACA_site8836] | 8.84 ± 0.57 |
| AAATAAATAATTTAATGTACATATATAATATATATA [XGTACX_site1831] | 8.5 ± 0.11 |

| Sequence | gcPBM binding intensity (ln) |
| --- | --- |
| ATAAAAAAAAATAGCACACATAAATATATTATATAT [CACACA_site767] | 8.66 ± 0.35 |
| TTTAATTAAAATATATGTACATATATATATATATAT [XGTACX_site4517] | 10.4 |
| CACATAAAATAAGGTGCATGCAAACGAGAAAATAAA [TGCATGCA_site75] | 10.5 ± 0.11 |
| CATACATACAGACACACACACATATATATATATATA [CACACA_site2920] | 10.1 ± 0.35 |
| TAATATAATATATAGGTGCAATATTAACAAAAATTT | 8.63 ± 0.085 |
| ATTTTTTTATAAGAAAATTTCTAACGTTAAAAAAAA [CACACA_negctrl_site1367] | 8.38 ± 0.59 |
| AAAAAAAAAAAAAAAGTGCATATATAAATATTGTAT [GTGCAC_site9459] | 8.62 ± 0.3 |
| TTTATAAAAATGAACACACACATATATATATATATA [CACACA_site3493] | 10.4 ± 0.3 |
| TTCTAACTTTTAAACACACAAATATAAATAAGTATA [CACACA_site7473] | 8.29 ± 0.62 |
| ATACATATATATATATGTACATATGTATTTTTTATT [XGTACX_site105] | 8.63 ± 0.38 |
| CAATTCAATATATATACACACACACTATTAATAATT [CACACA_site9256] | 8.52 ± 0.41 |
| CCTAATTTTATTAGGGTGCATTTTTAGTTAAATATA | 8.48 ± 0.27 |
| GGAAAAAATATATGCACACCCCCCAAAAAAAAAAAA [CACACA_site2222] | 10.95 ± 0.099 |
| ATAACAAAATAATAATGTACGTATAAATATAATTTA [XGTACX_site6049] | 8.57 ± 0.4 |
| ATTTATATTTTATATACACACATGAACTTATATGGA [CACACA_site3167] | 8.37 ± 0.41 |
| AATAAAAAAAAAATAAATTTAATAATAATAATAAAA [CACACA_negctrl_site569] | 8.23 ± 0.33 |
| AAAATACAATTTCTAGCACACAAAATATTATTATAA [CACACA_site9056] | 8.34 ± 0.37 |
| ATATTCATATATACTTCACACACATTTTATCATTCA [CACACA_site8784] | 8.71 ± 0.39 |
| TTTTTATAAAAATGAACACACACATATATATATATA [CACACA_site9160] | 10.2 ± 0.4 |
| ATATATATATATGTATGTACACATATTTTTTAACTT [XGTACX_site431] | 10.42 ± 0.042 |
| TATACATATACATATACACACACACCCATAAATAAA [CACACA_site8372] | 9.05 ± 0.38 |
